Measured values as given in the supplement of paper PMC8728848.
Only a selection was taken, and the strongest signals are over-represented in it overall.

Assays:
Assay in all cases: glycan array binding signal (z-score within array); higher = stronger binding
Conditions in all cases: glycan notation: IUPAC condensed, linker removed
[1] = target: Fuc(a1-2)Gal(b1-3)GalNAc(b1-3)Gal
Summary of the method: (§1)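 Columns mapping to the same glycan were averaged after glycan names were converted to IUPAC-condensed notation. The data come from 3228 arrays in the Consortium for Functional Glycomics database, limited to those with an available protein sequence. Binding is reported as a within-array Z-score averaged across arrays of one protein sequence and across linkers.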

[2] = target: Fuc(a1-2)Gal(b1-3)GalNAc(b1-3)Gal(a1-4)Gal(b1-4)Glc
Summary of the method: as §1

[3] = target: Fuc(a1-2)Gal(b1-3)GlcNAc6S
Summary of the method: as §1

[4] = target: Fuc(a1-2)Gal(b1-4)GlcNAc(b1-3)Gal(b1-4)GlcNAc
Summary of the method: as §1

[5] = target: Fuc(a1-2)Gal(b1-4)GlcNAc(b1-3)GalNAc
Summary of the method: as §1

[6] = target: Fuc(a1-2)Gal(b1-4)[Fuc(a1-3)]GlcNAc(b1-3)Gal(b1-4)[Fuc(a1-3)]GlcNAc(b1-3)Gal(b1-4)[Fuc(a1-3)]GlcNAc
Summary of the method: as §1

[7] = target: Fuc(a1-2)Gal6S(b1-4)Glc6S
Summary of the method: as §1

[8] = target: Fuc(a1-2)[Gal(a1-3)]Gal(b1-3)GlcNAc
Summary of the method: as §1

[9] = target: Fuc(a1-2)[Gal(a1-4)]Gal(b1-4)GlcNAc
Summary of the method: as §1

[10] = target: Fuc(a1-2)[GalNAc(a1-3)]Gal(b1-4)GlcNAc(b1-3)Gal(b1-4)GlcNAc(b1-3)Gal(b1-4)GlcNAc
Summary of the method: as §1

[11] = target: Fuc(a1-2)[GalNAc(a1-3)]Gal(b1-4)GlcNAc(b1-3)[Fuc(a1-2)[GalNAc(a1-3)]Gal(b1-4)GlcNAc(b1-6)]GalNAc
Summary of the method: as §1

[12] = target: Fuc(a1-3)[Gal(b1-4)]Glc6S
Summary of the method: as §1

[13] = target: Fuc(a1-3)[Gal(b1-4)]GlcNAc(b1-3)GalNAc
Summary of the method: as §1

[14] = target: Fuc(a1-3)[Gal(b1-4)]GlcNAc(b1-6)GalNAc
Summary of the method: as §1

[15] = target: Fuc(a1-3)[GalNAc(b1-4)]GlcNAc
Summary of the method: as §1

Gal(a1-4)GlcNAc = target: Gal(a1-4)GlcNAc
Summary of the method: as §1

Gal(b1-2)Gal = target: Gal(b1-2)Gal
Summary of the method: as §1

Gal(b1-3)Gal(b1-4)GlcNAc = target: Gal(b1-3)Gal(b1-4)GlcNAc
Summary of the method: as §1

[16] = target: Gal(b1-3)GalNAc(a1-3)[Fuc(a1-2)]Gal(b1-4)Glc
Summary of the method: as §1

[17] = target: Gal(b1-3)GlcNAc(b1-3)GalNAc
Summary of the method: as §1

Gal(b1-3)GlcNAc6S = target: Gal(b1-3)GlcNAc6S
Summary of the method: as §1

[18] = target: Gal(b1-3)[GlcNAc(b1-6)]GalNAc
Summary of the method: as §1

Gal(b1-4)Glc6S = target: Gal(b1-4)Glc6S
Summary of the method: as §1

[19] = target: Gal(b1-4)GlcNAc(b1-2)Man(a1-3)[GlcNAc(b1-4)][Gal(b1-4)GlcNAc(b1-2)Man(a1-6)]Man(b1-4)GlcNAc(b1-4)GlcNAc
Summary of the method: as §1

[20] = target: Gal(b1-4)GlcNAc(b1-2)[Gal(b1-4)GlcNAc(b1-4)]Man(a1-3)[Gal(b1-4)GlcNAc(b1-2)Man(a1-6)]Man(b1-4)GlcNAc(b1-4)GlcNAc
Summary of the method: as §1

B1: TAL6-4LysM (Trichoderma atroviride) (protein)
chain: AADSIPSISPTGIITPTPTQSGMVSNCNKFYDVHSNDGCSAIASSQHVDLSSLYKWNPAIKTDCSGLQASVYVCIGILTTSMSTTSKLPTTTSKPSTTSKPPTGITTPTPTQSGMVKNCNKFYDVHSGDGCSAIASSQKVNLSSFYLWNPAVKTDCSGLQASVFVCIGTLTTSMSTTTSKLPTTTSKPSTTSKPPTGIITPTPTQNGMVKNCNKFYDVHSGDGCSAIASSQKVNLSSFYLWNPAVKTDCSGLQASVFVCVGTATTTTAAGITTPTPTQSGMVSGCNKFYDVHAGDGCSAIASSQKIALSSLYKWNPAVKTDCSGLQASVYICIGVGNAAAARVTGALEQKLISEEDLNSAVDHHHHHH
Which results are given for B1?
glycan array binding signal (z-score) [1]: -0.335; glycan array binding signal (z-score) [2]: -1.13; glycan array binding signal (z-score) [3]: 1.83; glycan array binding signal (z-score) [4]: 0.858; glycan array binding signal (z-score) [5]: -0.49; glycan array binding signal (z-score) [6]: 0.899; glycan array binding signal (z-score) [7]: -0.234; glycan array binding signal (z-score) [8]: -0.6; glycan array binding signal (z-score) [9]: 2.32; glycan array binding signal (z-score) [10]: -0.51; glycan array binding signal (z-score) [11]: -0.157; glycan array binding signal (z-score) [12]: 0.195; glycan array binding signal (z-score) [13]: -0.606; glycan array binding signal (z-score) [14]: -0.062; glycan array binding signal (z-score) [15]: 3.19; glycan array binding signal (z-score) (Gal(a1-4)GlcNAc): 2.59; glycan array binding signal (z-score) (Gal(b1-2)Gal): 0.734; glycan array binding signal (z-score) (Gal(b1-3)Gal(b1-4)GlcNAc): 2.92; glycan array binding signal (z-score) [16]: -0.473; glycan array binding signal (z-score) [17]: 0.663; glycan array binding signal (z-score) (Gal(b1-3)GlcNAc6S): 3.15; glycan array binding signal (z-score) [18]: 2.39; glycan array binding signal (z-score) (Gal(b1-4)Glc6S): -0.334; glycan array binding signal (z-score) [19]: -0.532; glycan array binding signal (z-score) [20]: 3.53
